From PubChem BioAssay (NCI)
This is part of a sample that, as a whole, favours compounds with a hit. Of some 79,000 tested, about 15% had one in any assay. Unmarked numbers belong to inactive results. Active and inactive are the calls of the source. No stated cut-off is given here; in the data, active means growth inhibition above about 70%; inactive means the rest.

Assay: NCI Yeast Anticancer Drug Screen. Data for the mlh1 rad18 strain (AID 175)
Details: S. cerevisiae mlh1 rad18 strain growth inhibition, stronger effect = higher value
Method: Growth inhibition of yeast strains with defined genetic alterations is measured as a screen for potential anti-cancer activity. Selected strains with alterations in DNA damage repair or cell cycle control were exposed to compounds and growth inhibition was measured relative to vehicle treated controls. The strain used in this assay is mlh1 rad18

[1] = at 5.0 µM (retest, dose inferred, filed as 0.5)
[2] = at 50.0 µM (retest, dose inferred, filed as 5.0)

COc1ccc(/C=N/NS(=O)(=O)c2ccc(C)cc2)cc1
growth inhibition [1]: 46%
growth inhibition [2]: 98% (active)
growth inhibition (at 50.0 µM): 97.3% (active)

CCCCN(C)N=Nc1c(C(N)=O)n[nH]c1C(C)C
growth inhibition [1]: 29%
growth inhibition [2]: 80% (active)
growth inhibition (at 50.0 µM): 57.6%

Cc1cc(C)c(O)c(C(C)(C)C)c1
growth inhibition [1]: 2%
growth inhibition [2]: 4%
growth inhibition (at 50.0 µM): 89.7% (active)

CCOC(=O)Nc1cc2c(c(N)n1)N=C(c1ccccc1)CN2
growth inhibition [1]: 10%
growth inhibition [2]: 52%
growth inhibition (at 50.0 µM): 18.1%

Cc1c(NC(=O)CCl)c(=O)oc2c(C)c3occc(=O)c3cc12
growth inhibition [1]: 13%
growth inhibition [2]: 94% (active)
growth inhibition (at 50.0 µM): 92% (active)

CC(C)NC(=O)OCCN=C1c2ccccc2CCc2ccccc21
growth inhibition [1]: -11%
growth inhibition [2]: 95% (active)
growth inhibition (at 50.0 µM): 68.8%

CC(=O)O[C@@H]1CO[C@H]2O[C@H]3[C@@H](C(C=O)=C[C@H](O)[C@@H]4C5=C(C(C)C)CC[C@]5(C)CC[C@@]34C)[C@@]2(O)C1=O
growth inhibition [1]: 98% (active)
growth inhibition [2]: 99% (active)
growth inhibition (at 50.0 µM): 91.7% (active)

CC1(C)C(=O)C(C(Cl)(Cl)Cl)=C(Cl)C(=O)C1(Cl)Cl
growth inhibition [1]: 42%
growth inhibition [2]: 97% (active)
growth inhibition (at 50.0 µM): 67.5%

CC(C)Cc1cc2c(cc1O)CCC1C2CC[C@@]2(C)C1CC[C@@H]2O (some centres not stated)
growth inhibition [1]: -11%
growth inhibition [2]: 97% (active)
growth inhibition (at 50.0 µM): 88.4% (active)

O=[N+]([O-])c1ccc(/C=N/NC2=CS(=O)(=O)C=C2)cc1
growth inhibition [1]: -4%
growth inhibition [2]: 2%
growth inhibition (at 50.0 µM): 1.1%

Cc1ccc2c(c1)C(O)(c1ccccc1)C(c1ccccc1)C(c1ccccc1)O2 (configuration not stated)
growth inhibition [1]: 66%
growth inhibition [2]: 88% (active)
growth inhibition (at 50.0 µM): 93.6% (active)

O=c1c(Cl)cc2nc3ccccc3sc-2c1Cl
growth inhibition [1]: 55%
growth inhibition [2]: 87% (active)
growth inhibition (at 50.0 µM): 83% (active)

COc1cc(NS(=O)(=O)c2ccc(NC(C)c3ccc4cccnc4c3O)cc2)nc(OC)n1 (configuration not stated)
growth inhibition [1]: 5%
growth inhibition [2]: 82% (active)
growth inhibition (at 50.0 µM): 97.3% (active)

Clc1ccc2nc(Cl)c(Cl)nc2c1
growth inhibition [1]: -137%
growth inhibition [2]: 62%
growth inhibition (at 50.0 µM): 69.6%
